From PubChem BioAssay (Tox21) come the findings set out here.

Values joined by “and” are separate entries in the source; they are usually repeats but may differ in a detail not shown here. Identical values can stand only once. Some structures have more than one record in an assay (separate samples or runs), and their calls can disagree. Active and inactive are the calls of the source. Calls follow the shape of the full dose curve.
% is scaled to controls: 0 for no effect and ±100 for the full control effect.

This assay is described as follows: qHTS assay to identify small molecule agonists of the estrogen related receptor (ERR) signaling pathway from Tox21 library (AID 1224849). Also: nearly all actives have a fitted effect of over 15% in size. To be noted: ERR reporter cell line, ONE-Glo luciferase, 18 h; at 42.5 µM (top of the series). The essentials: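 ERR reporter cell line (NTP) seeded, rested 6 h at 37 C/5% CO2, then pinned with Tox21 compounds in DMSO. After 18 h at 37 C, ONE-Glo luciferase luminescence was read following 30 min at room temperature.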
Background: In qHTS, concentration-response curves come from the screen itself.
As to `Cc1c(OCC(F)(F)F)ccnc1CS(=O)c1nc2ccccc2[nH]1` (stereo not drawn), the activity change, positive = activation is -8.69% (active). To `Nc1ncn([C@@H]2O[C@H](CO)[C@@H](O)[C@H]2O)c(=O)n1` belongs -50.1% (inactive).

In the case of `Cc1ccc2c(n1)Oc1ccc(C(C)C(=O)OCC(=O)N(C)C)cc1C2` (stereo not drawn), the activity change, positive = activation is 24.3% (active) and 6.58% (inactive).

With `CCCCOCCOCCOCCO`, the activity change, positive = activation is 2.27% (inactive).

On to `CCOC(=O)C(C#N)=C(c1ccccc1)c1ccccc1`, for which the activity change, positive = activation is -21.7% (inactive). To `CC(C(=O)O)c1cccc(C(=O)c2ccccc2)c1` (stereo not drawn) belongs 0.181% (inactive). `O=C1OC2(c3cc(Br)c(O)c(Br)c3Oc3c2cc(Br)c(O)c3Br)c2c(Cl)c(Cl)c(Cl)c(Cl)c21`: the activity change, positive = activation was -3.67% (inactive).

With `C[C@]12CC[C@H]3[C@@H](CCC4=CC(=O)CC[C@@]43C)[C@@H]1CC[C@@H]2C(=O)CO`, the activity change, positive = activation is -34.2% (inactive). With `C#C[C@]1(O)CC[C@H]2[C@@H]3CCc4cc(OC)ccc4[C@H]3CC[C@@]21C`, the activity change, positive = activation was -12.2% (inactive).

Turning to `CCCCc1oc2ccccc2c1C(=O)c1cc(I)c(OCCN(CC)CC)c(I)c1`, the activity change, positive = activation is -36% (inactive) and -39.6% (inactive). Consider `CC(C)Oc1ccc2c(=O)c(-c3ccccc3)coc2c1`, for which the activity change, positive = activation was 38.2% (active) and 33.2% (active).

Consider `Cn1cnc([N+](=O)[O-])c1Sc1ncnc2nc[nH]c12`, for which the activity change, positive = activation is 8.83% (inactive). To `O=C(/C=C/c1ccccc1)OCc1ccccc1` belongs 33.8% (active).
